Test systems include NCI-H23 lung; NCI-H226 lung; NCI-H322M lung; HOP-62 NSCLC; NCI-H460 lung; NCI-H522 lung; A549/ATCC NSCLC; 786-0 renal; COLO 205 colon; DU-145 prostate; K-562 leukemia; MALME-3M melanoma; MDA-MB-231 breast; RXF 393 renal; SF-268 CNS; SF-295 CNS; SF-539 CNS; UACC-257 melanoma; M14 melanoma.
Common to all, as to assay: NCI-60 one-dose screen, 48 h (100 = growth as untreated, 0 = no growth, -100 = all killed)
Common to all, as to details: 10 µM

This is part of a sample that, as a whole, favours compounds with a hit. Of some 83,000 tested, about 20% had one in any assay.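 Method: cells in 96-well plates; compound added at one concentration; 48 h incubation; percent growth measured; values under 10 scored active.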 Values without a mark were called inactive. Calls of active or inactive are those of the source.

In the case of `CCCCC/C=N/Nc1nc(C)cc(=O)[nH]1`, the growth in the assay with NCI-H23 lung was 98.7%; with NCI-H226 lung, 97.5%; in the assay with NCI-H322M lung, 100%; in the assay with HOP-62 NSCLC, 117%; in the assay with NCI-H460 lung it was 107%; in the assay on NCI-H522 lung, 112%. The growth in the assay with A549/ATCC NSCLC is 86.8%; with 786-0 renal, 102%; with COLO 205 colon, 121%; in the assay with DU-145 prostate, 114%; in the assay with K-562 leukemia, 105%; in the assay with MALME-3M melanoma it was 103%. The growth with MDA-MB-231 breast is 95.2%; in the assay with RXF 393 renal, 105%; in the assay on SF-268 CNS it was 107%; in the assay on SF-295 CNS, 88.8%; in the assay on SF-539 CNS it was 108%; with UACC-257 melanoma it was 93.1%. Also, the growth in the assay on M14 melanoma was 106%.

Take `CCNCCCCNCCCCNCCCCNCCCCNCC`: the growth with NCI-H23 lung is 49.5%; in the assay with NCI-H226 lung, 134%; in the assay on NCI-H322M lung, 42.1%; in the assay on HOP-62 NSCLC it was 113%; in the assay on NCI-H460 lung, 76.1%; in the assay on NCI-H522 lung, 87.3%. Also, the growth is 54.4% in the assay on A549/ATCC NSCLC; 150% in the assay on 786-0 renal; 69.1% with COLO 205 colon; 82.1% with DU-145 prostate; 61% in the assay on K-562 leukemia; -12.6% (active) with MALME-3M melanoma. For the same molecule, the growth with MDA-MB-231 breast is 109%; in the assay on RXF 393 renal it was 81.7%; with SF-268 CNS, 138%; in the assay with SF-295 CNS it was 62.3%; in the assay on SF-539 CNS it was 122%; with UACC-257 melanoma it was 30.7%. Moreover, in the assay on M14 melanoma, the growth is 66.9%.

As for `Cc1cc2nc(CO)[nH]c2cc1C`, the growth with NCI-H23 lung was 105%; in the assay with NCI-H226 lung, 108%; with NCI-H322M lung, 113%; in the assay on HOP-62 NSCLC it was 99.4%; in the assay with NCI-H460 lung, 114%; in the assay on NCI-H522 lung it was 96.9%. Further, the growth in the assay with A549/ATCC NSCLC is 90.9%; in the assay with 786-0 renal it was 107%; with COLO 205 colon, 103%; with DU-145 prostate, 104%; in the assay on K-562 leukemia, 111%; with MALME-3M melanoma, 144%. Further, the growth in the assay with MDA-MB-231 breast was 109%; in the assay with RXF 393 renal, 89.8%; in the assay on SF-268 CNS it was 88.7%; with SF-295 CNS, 121%; with SF-539 CNS, 107%; with UACC-257 melanoma, 92%. Besides, the growth in the assay with M14 melanoma was 107%.

With `CCOC(=O)c1coc(C(=O)OCC)c1C(=O)OCC`, the growth in the assay with NCI-H23 lung is 100%; with NCI-H226 lung, 111%; with NCI-H322M lung, 120%; with HOP-62 NSCLC, 119%; in the assay on NCI-H460 lung it was 111%; with NCI-H522 lung it was 128%. Besides, the growth with A549/ATCC NSCLC is 108%; in the assay on 786-0 renal it was 108%; in the assay with COLO 205 colon it was 128%; in the assay on DU-145 prostate, 116%; with K-562 leukemia, 112%; in the assay with MALME-3M melanoma, 116%. The growth is 107% in the assay with MDA-MB-231 breast; 123% in the assay on RXF 393 renal; 105% in the assay on SF-268 CNS; 102% with SF-295 CNS; 112% in the assay with UACC-257 melanoma; 120% in the assay with M14 melanoma.

As to `COC(=O)c1ccccc1Br`, the growth in the assay on NCI-H23 lung was 107%; in the assay with NCI-H226 lung it was 104%; in the assay on NCI-H322M lung, 95.6%; in the assay with HOP-62 NSCLC, 77.9%; in the assay on NCI-H460 lung it was 107%; in the assay with NCI-H522 lung, 94.2%. Further, the growth in the assay on A549/ATCC NSCLC was 103%; with 786-0 renal, 97%; in the assay with COLO 205 colon, 116%; with DU-145 prostate, 102%; with K-562 leukemia it was 111%; in the assay with MALME-3M melanoma it was 98.5%. Also, the growth in the assay on MDA-MB-231 breast was 112%; with RXF 393 renal it was 110%; with SF-268 CNS, 101%; in the assay with SF-295 CNS, 95.1%; in the assay on SF-539 CNS, 102%; with UACC-257 melanoma it was 114%. Moreover, the growth with M14 melanoma is 88.9%.

Take `OCc1ccc(-c2ccc(-c3ccc(CO)s3)o2)s1`: the growth with NCI-H23 lung is 47.5%; in the assay with NCI-H226 lung, -23.9% (active); with NCI-H322M lung, 55.3%; in the assay on HOP-62 NSCLC, 67.1%; with NCI-H460 lung, -4.49% (active); in the assay on NCI-H522 lung, 25.9%. Besides, the growth was 19.8% with A549/ATCC NSCLC; 30.2% in the assay with 786-0 renal; 13.1% with COLO 205 colon; 6.59% (active) in the assay with DU-145 prostate; -3.52% (active) in the assay on K-562 leukemia; 78.1% in the assay on MALME-3M melanoma. For the same molecule, the growth in the assay with MDA-MB-231 breast is 98.8%; with RXF 393 renal, 57%; in the assay on SF-268 CNS, 73.4%; in the assay with SF-295 CNS, 13.6%; in the assay on SF-539 CNS, 43.8%; in the assay with UACC-257 melanoma it was 32.5%. The growth with M14 melanoma is 87.6%.

For the molecule `N#Cc1ccc(NC(=O)Nc2cccc(C#N)c2)cc1`, the growth in the assay on NCI-H23 lung is 86.3%; in the assay with NCI-H226 lung it was 116%; in the assay with NCI-H322M lung, 116%; in the assay with HOP-62 NSCLC it was 112%; in the assay on NCI-H460 lung it was 78.8%; in the assay with NCI-H522 lung, 51.9%. Further, the growth with A549/ATCC NSCLC is 69.1%; in the assay with 786-0 renal, 97.5%; in the assay on COLO 205 colon, 160%; in the assay with DU-145 prostate, 116%; in the assay with K-562 leukemia, 46.1%; in the assay on MALME-3M melanoma, 121%. The growth in the assay on MDA-MB-231 breast was 92.1%; in the assay on RXF 393 renal, 99.3%; with SF-268 CNS it was 112%; with SF-295 CNS, 89.3%; in the assay with SF-539 CNS, 93.9%; with UACC-257 melanoma, 89.2%. Moreover, the growth in the assay with M14 melanoma is 98.1%.

Consider `O=c1cc(-c2ccccc2)[nH]c(=S)[nH]1`, for which the growth in the assay with NCI-H23 lung was 101%; in the assay with NCI-H226 lung, 103%; in the assay on NCI-H322M lung, 97.6%; in the assay on HOP-62 NSCLC it was 108%; in the assay with NCI-H460 lung, 108%; with NCI-H522 lung, 89.3%. For the same molecule, the growth was 104% with A549/ATCC NSCLC; 97.5% in the assay with 786-0 renal; 119% in the assay with COLO 205 colon; 104% in the assay with DU-145 prostate; 96.2% in the assay on K-562 leukemia; 83.5% in the assay with MALME-3M melanoma. The growth is 103% in the assay with MDA-MB-231 breast; 108% in the assay on RXF 393 renal; 92.1% in the assay on SF-268 CNS; 188% in the assay on SF-295 CNS; 102% with SF-539 CNS; 109% in the assay on UACC-257 melanoma. The growth in the assay on M14 melanoma is 102%.

The values above are taken from PubChem BioAssay (NCI).
